# Shown are actives, neighbours in structure and some others; about 2.4% of the full set was active somewhere.
# D2 PAM-1 = positively modulates the human D2 dopamine receptor allosterically. potentiation, % at 10 µM. P14416. HEK293 T-REx D2, calcium flux, EC20 dopamine potentiation. 0.34% of 340,000 active;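 active = potentiation over 3 SD above the plate norm, cut at about 30% in these data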; note: 0% is about no effect
# Target sequence (P14416 whole entry, looked up): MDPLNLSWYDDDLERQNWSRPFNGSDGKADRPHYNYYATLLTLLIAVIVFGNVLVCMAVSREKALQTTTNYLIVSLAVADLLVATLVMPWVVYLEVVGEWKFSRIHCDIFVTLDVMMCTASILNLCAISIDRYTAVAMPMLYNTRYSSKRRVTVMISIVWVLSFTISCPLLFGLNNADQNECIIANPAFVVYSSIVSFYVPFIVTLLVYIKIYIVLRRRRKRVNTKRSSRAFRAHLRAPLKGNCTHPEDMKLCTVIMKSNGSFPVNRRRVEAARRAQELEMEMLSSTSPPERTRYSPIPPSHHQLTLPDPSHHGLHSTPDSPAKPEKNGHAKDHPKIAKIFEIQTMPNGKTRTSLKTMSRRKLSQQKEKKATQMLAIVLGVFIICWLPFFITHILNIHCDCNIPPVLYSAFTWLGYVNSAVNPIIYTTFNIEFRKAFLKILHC
#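 Potentiation of an EC20 dopamine calcium response is measured in a force-coupled, tetracycline-inducible Hek293 Trex D2 line. Compound-only kinetic reads over 180 s flag agonists before dopamine addition.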
# D2 antag = antagonists of human D2 dopamine receptor | 2% of 340,000 active | HEK293 TREx D2 cells, calcium flux, dopamine EC80 | AID 485344 | P14416 | inhibition, % at 10 µM; in the data active = inhibition above about 30%; inactive = below that, where a call was filed; note: 0% is about no effect
#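 Measurement of antagonist activity uses fluorescent calcium dye in inducible HEK293 T-REx D2 cells: 10 s baseline, compound addition with 180 s read, EC80 dopamine addition with a further 180 s read.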
# D2 PAM-2 = human D2 receptor positive allosteric modulation; P14416; DiscoveRx D2 beta-arrestin cells, luminescence, 90 min; 100% = 57 uM dopamine signal; potentiation, % (no concentration beside the values); 0.23% of 360,000 active; AID 624464; in the data active = potentiation above about 50%
#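 PathHunter D2 cells, attached overnight at 37 deg C, received compound in DMSO plus dopamine at EC20 (50 nM final) for 90 min at 37 deg C. Beta-arrestin recruitment was read as luminescence after 1 h with detection reagent at ambient temperature.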
# D2 ag-1 = activates the human D2 dopamine receptor | P14416 | AID 485358 | 0.53% of 340,000 active | HEK293 T-REx D2 cells, calcium flux agonist mode | activation, % at 2 µM;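 active = activation over 3 SD above normal in the single-dose calcium agonist read, cut at about 30% in these data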; note: 0% is about no effect
#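 Agonism scored from kinetic calcium signal (1 read/sec, 180 s) following compound pin transfer, after a 10 s baseline. Cells: HEK293 Trex line expressing inducible D2 receptor coupled to calcium, dye-loaded after overnight culture at 30 C.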
# D2 ag-2 = agonists of human D2 dopamine receptor (beta-arrestin); P14416; DiscoveRx PathHunter D2 beta-arrestin, luminescence, 90 min; 100% = 57 uM dopamine signal; activation, % (no concentration beside the values); 0.084% of 360,000 active; AID 624465; in the data active = activation above about 40%
#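 DiscoveRx PathHunter D2 beta-arrestin cells (2,100/well) attached overnight, then compound-stimulated 90 min at 37 C in HBSS/10 mM HEPES/0.1% Tween-20 buffer; beta-galactosidase complementation read by luminescence after 1 h at ambient temperature. Dopamine 57 uM final (EC100) as control.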
# D3 arrestin ag = confirmation of human D3 dopamine receptor agonists, beta-arrestin | Potency, µM (top dose mostly 76.9 µM), inactives show at the highest dose activation, most hits filed as activators | 4% of 2,300 active | shares compounds with D2 ag-1 | DiscoveRx D3 beta-arrestin cells, luminescence, 90 min;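 note: potency is the fitted concentration of half-maximal effect; 100% = dopamine control response; nearly all actives have a fitted effect of over 70% in size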
# D2 ag-3 = activates human D2 dopamine receptor in D3 counterscreen. DiscoveRx PathHunter D2 beta-arrestin, luminescence, 90 min; response scale: percent relative to full dopamine signal. shares compounds with D2 ag-1. Potency, µM (titrated, usually from 76.9 µM), inactives show at the highest dose activation, most hits filed as activators. 5.9% of 2,300 active; note: potency is the fitted concentration of half-maximal effect; % of control where 0% means no effect; nearly all actives have a fitted effect of over 70% in size
# An asterisk follows results filed as active; ? = inconclusive; / = not tested or not shown; ! = a repeat was not active. Unless noted, calls come from the whole dose curve; as a rule, active = well fitted activation curve with a large enough effect; inconclusive = small, poorly fitted or top-dose-only effect; inactive = flat fitted curve, though single readings scatter.
SMILES,D2 PAM-1,D2 antag,D2 PAM-2,D2 ag-1,D2 ag-2,D3 arrestin ag,D2 ag-3
CC(=O)c1ccc(NS(=O)(=O)c2cccc(S(=O)(=O)c3ccc(Cl)cc3)c2)cc1,/,/,/,-2,/,/,/
CC(=O)c1ccc(NC(=O)C(C)N2CCN(C/C=C/c3ccccc3)CC2)cc1 (stereo not given),-14,47*,-24,20,5,?,2%
O=C(NCCN1CCN(c2ccccc2)CC1)c1ccc2c(c1)[nH]c(=S)n1c3ccccc3nc21,-17,34*,-25,48*,3,?,12%
Cc1cc(C)c(NS(=O)(=O)c2ccc(-c3cnc(C4CC4)o3)cc2)c(C)c1,5,/,/,0,/,/,/
CC(C(=O)Nc1ccc([N+](=O)[O-])cc1)N1CCN(C/C=C/c2ccccc2)CC1 (stereo not given),-30,53*,-30,67*,3,?,?
OC(COc1ccc2c(c1)OCO2)CN1CCN(c2ccccc2)CC1 (stereo not given),-32,82*,-14,71*,?,?,?
CCN(C(=O)COC(=O)c1ccc(O)cc1O)c1c(N)n(Cc2ccccc2)c(=O)[nH]c1=O,-1,-6,1,-1,-3,-3%,-5%
O=C(Nc1ccc2oc(-c3cccc4c(Br)cccc34)nc2c1)c1ccc(Br)cc1,10,/,/,1,/,/,/
CCCCN=C(C)C1=C(O)CSC1=O,5,-2,-1,0,0,/,/
CCOc1ccc(NC(=O)Cn2c(=O)n(Cc3ccc(C(=O)NCc4ccc5c(c4)OCO5)cc3)c(=O)c3ccccc32)cc1,1,/,/,1,/,/,/
O=C(CCNS(=O)(=O)c1ccccc1C(F)(F)F)N1CCCCCCC1,-3,3,-2,0,-2,1%,-2%
CCOC(=O)C1CCN(Cc2cccc(OCc3ccccc3)c2)CC1,-21,86*,22,74*,48*,14%,?
O=C(NCC(c1ccco1)N1CCN(c2ccccc2)CC1)C(=O)NC1CC1 (stereo not given),1,20,?,13,13,?,?
COc1ccc(CCNC(=O)Cc2c(C)c3c(cc(C)c4c(C)c(C)oc43)oc2=O)cc1,-7,/,/,1,/,/,/
COc1ccc(S(=O)(=O)N2CCC(N3CCN(c4ccccc4OC)CC3)CC2)cc1,-20,-15,-13,37*,1,-8%,7%
COc1cccc(C(=O)NNC(=S)NC2CCCCC2)c1,-20,31*,-29,56*,-8,-4%,-5%
COc1ccc(CNCCNC(=O)c2ccco2)c(OC)c1OC,-15,-6,-18,48*,2,-4%,-4%
CC(=O)N1CCN(c2csc3ccc(F)cc3c2=O)CC1,25,/,/,0,/,/,/
Cc1ccc(-c2nc(CNC(=O)Nc3ccccc3)c(C)o2)cc1,-6,/,/,2,/,/,/
COc1ccccc1NC(=O)C1=C(C)Nc2nc3ccccc3n2C1c1cccc(Br)c1 (stereo not given),-1,/,/,0,/,/,/
Cc1cc(=O)oc2c3c(cc(OCC(=O)NCc4ccco4)c12)OC(C)(C)CC3,-11,14,-11,-1,-3,/,/
Cc1ccc(NC(=O)Cn2c(=O)ccc3cc(S(=O)(=O)N4CCC(C)CC4)ccc32)cc1C,-4,/,/,0,/,/,/
Cc1ccc(Cl)cc1N1CCN(C(=O)Cn2cnc3nc4c(cc3c2=O)CCCC4)CC1,-24,/,/,/,/,/,/
Oc1c(CN2CCN(c3ccccn3)CC2)cc(Cl)c2cccnc12,-31,89*,-63,83*,-16,-21%,?
CCOC(=O)N1CCC(N2CCN(Cc3ccc(F)c(F)c3)C(CCO)C2)CC1 (stereo not given),-13,15,-7,40*,5,3%,15%
